Where “and” joins values, the source holds several entries; their conditions need not be identical. Identical values can stand only once. The panel holds about 79,000 compounds, 15% with a hit somewhere; the sample as a whole holds those more often. A number with no mark means an inactive call. Cut-off read from the data, not from the text of the source: active = growth inhibition above about 70%; inactive = the rest.
Experiment: NCI Yeast Anticancer Drug Screen. Data for the mlh1 rad18 strain (AID 175)
Settings: S. cerevisiae mlh1 rad18 strain growth inhibition, stronger effect = higher value; at 50.0 µM unless noted
How it was run: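 Read-out is yeast growth inhibition, calculated against vehicle-only controls. The compound was applied to a strain engineered with DNA damage repair alterations.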

SMILES	growth inhibition
O=C(O)c1ccccc1SSc1ccccc1C(=O)O	7.85% and 9.6%
CCCCCCCSCC(=O)OCC	-5.75%
CCc1ccc(O)cc1O	-4.6%
CCCCCCCCCCCCCCCCC(C#N)C(=O)O (stereo not given)	-18.9%
O=C1CCCC/C1=C/C=C/c1ccccc1	6.75%
CC1(C)CC(=O)C(/C=N/C(=S)Nc2ccc(S(N)(=O)=O)cc2)=C(O)C1	-30.4%
CC(=O)OCC(OC(C)=O)C(OC(C)=O)C(OC(C)=O)C(OC(C)=O)C(=O)NC1CCc2ccccc2C1 (stereo not given)	21.9%
O=c1[nH][nH]c(=O)c2c([N+](=O)[O-])cccc12	-0.35%
COc1ccccc1OC(=O)c1ccccc1	-5.35%
Cc1nc(N)c(N)c(=O)[nH]1	-2.6%
C=CCC(O)CCCCC (stereo not given)	-23.4%
OC1COC(OCc2ccccc2)C(O)C1O (stereo not given)	-3.4% and -12.2%
COc1ccc(-c2cc(=O)c3c(O)c(O)c(OC)cc3o2)cc1O	-18.3%
CCCCC(C(=O)O)N(C)C (stereo not given)	-20.4%
CCCCCCN(CCCCCC)CC(O)c1cc(-c2ccc(Cl)cc2)nc2c(Cl)cccc12 (stereo not given)	19.9%

Source: PubChem BioAssay (NCI)
